Laboratory results published in PubChem BioAssay AID1117319 (Southern Research Institute, 2015).
Values joined by “and” are separate entries in the source; they are usually repeats but may differ in a detail not shown here. Equal entries are not always repeated. Hit rate of the full screen: of about 260,000 compounds, about 1,500 (0.58%) were called active. Inconclusive results (about 5%) are left out.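 Rule for the calls: active = inhibition above a set limit at one or more doses, reproduced on every date tested; inconclusive = results disagree between test dates, or hit never tested in dose response; inactive = the rest.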 A selection follows. Measured potencies and affinities stand elsewhere.

biological target: Virion infectivity factor (Human immunodeficiency virus type 1 group M subtype B (isolate BH10)) + Virion infectivity factor (Human immunodeficiency virus type 1 group M subtype B (isolate BRU/LAI)) + Virion infectivity factor (Human immunodeficiency virus type 1 group M subtype B (isolate PCV12)) + Virion infectivity factor (Human immunodeficiency virus type 1 group M subtype B (isolate HXB2)) + DNA dC->dU-editing enzyme APOBEC-3G (Homo sapiens) (UniProt P69720+P69721+P69722+P69723+Q9HC16); assay: inhibitors of Vif binding to APOBEC3G peptide, primary screen, biochemical, TR-FRET, GST-Vif 1-94, biotin-A3G peptide, dose response retest (AID 1117319); settings: stronger effect = higher value;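 note: Vif residues 1-94 fused to GST binding biotinylated APOBEC3G peptide 110-148; 0% = full assay without inhibitor and 100% = GST in place of GST-Vif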

inhibition, inactive:
CS(=O)(=O)N1CCC(C(=O)Nc2cccc(C(F)(F)F)c2)CC1 30.5%, COc1ccc(CCNC(=O)COC(=O)/C=C/c2ccc3c(c2)OCO3)cc1 -7.05%, CC(=O)N1CCN(c2ccc(N=Cc3c(O)n(Cc4ccccc4)c(=O)[nH]c3=O)cc2)CC1 15.1%, COc1ccc(CCn2c(O)c(C=Nc3cccc(F)c3)c(=O)[nH]c2=O)cc1OC 22.7%, CCc1ccc(-n2c(O)c(C=NCCN(CC)CC)c(=O)[nH]c2=O)cc1 1.67%, COc1ccc(CCn2c(N)cc(=O)[nH]c2=O)cc1OC -7.47%, COc1cccc(CNS(=O)(=O)c2ccc3c(c2)CCN3C(=O)C2CC2)c1 5.57%, CCCC(NC(=O)CCc1c(C)c2cc3c(-c4ccccc4)coc3cc2oc1=O)C(=O)O (stereo not given) -3.65%, O=c1cc(O)n(-c2ccccc2)c(=S)[nH]1 30.2%, O=c1cc(O)n(-c2ccc(Cl)cc2)c(=S)[nH]1 -0.58%, CC(C)[C@H](NC(=O)c1c(F)cccc1F)C(=O)OCC(=O)NC(=O)NC1CCCC1 -7.96%, Cc1ccccc1S(=O)(=O)c1c(C)cc(C)n(C)c1=O 6.26%, Cc1cccc(C(=O)NNS(=O)(=O)c2ccc(F)cc2)c1 -1.42%, O=C(N/N=C/c1cccc([N+](=O)[O-])c1)c1cccc2cc[nH]c12 -4.35%, CC1=C(C(N)=O)C(c2cccs2)n2nc(-c3cccc(C)c3)nc2N1 (stereo not given) 10.3%, COC(=O)C1=C(C)NC2=C(C(=O)CC(c3cccs3)C2)C1c1ccsc1 (stereo not given) 3.51%, CC1=C(C(=O)Nc2ccccc2F)C(c2ccsc2)C2=C(CC(C)(C)CC2=O)N1 (stereo not given) 0.63%, CCNC(=O)COC(=O)c1cc(-c2ccc(OC)cc2)nc2ccccc12 17.1%, CN(C(=O)COC(=O)c1cc(-c2ccc(Cl)s2)nc2ccccc12)C1CCS(=O)(=O)C1 (stereo not given) -9.51%, O=C(COC(=O)c1cc(-c2cccnc2)nc2ccccc12)Nc1ccc(F)cc1F -4.09%, Cc1ccc(-c2cc(C(=O)OCC(=O)N(C)C3CCS(=O)(=O)C3)c3ccccc3n2)c(C)c1 (stereo not given) 5.39%, CCCn1c(N)c(N(CCOC)C(=O)c2cc(-c3ccco3)nc3ccccc23)c(=O)[nH]c1=O 22.8%, CCCCN(C(=O)c1cc(-c2ccco2)nc2ccccc12)c1c(N)n(CCCC)c(=O)[nH]c1=O 22.2%, Cc1cccc(C)c1NC(=O)COC(=O)c1cccnc1 0.67%, O=C(COC(=O)c1cc(-c2ccco2)nc2ccccc12)NCc1ccccc1 27.6%, COc1ccc(-c2nnc(SCC(N)=O)n2N)cc1 -2.53%, O=[N+]([O-])c1ccc(/C=N/N2CCN(c3ccncc3S(=O)(=O)N3CCCCC3)CC2)cc1 -3.38%, O=C(c1cccc2ccccc12)C1CCCN(C(=O)C2CCOCC2)C1 (stereo not given) 3.16%, CCn1c(SCC(=O)Nc2sc3c(c2C#N)CCCC3)nnc1-c1ccco1 3.19%, COc1cccc(NC(=S)NCCc2ccccn2)c1 -0.67%, Cc1ccc(N2CC(C(=O)OCC(=O)c3c(N)n(CC(C)C)c(=O)n(C)c3=O)CC2=O)cc1 (stereo not given) -1.07%, COC(=O)CSc1cc(C)nc(NC(C)=O)n1 3.6%, CC(C(=O)OCC(=O)Nc1ccc2c(c1)OCO2)N1C(=O)c2ccccc2C1=O (stereo not given) 5.56%, CCN(CC)S(=O)(=O)c1cccc(C(=O)N[C@H](C(=O)OCC(N)=O)C(C)C)c1 19%, CC(C)c1ccc(C(=O)OCC(=O)c2c(N)n(C)c(=O)n(C)c2=O)cc1 2%, Clc1c(-c2ccccc2)nnn1-c1ccccc1 -12%, Cc1cc(C(=O)N2CCN(c3cccc(Cl)c3)CC2)c(C)o1 -5.08%, O=C(OCC(=O)N1CCN(C(=O)c2ccco2)CC1)c1cc(-c2ccccc2)nc2ccccc12 -3.01%, CCOC(=O)C1CCCN(C(=O)c2cc(-c3ccccc3)nc3ccccc23)C1 (stereo not given) -11.1%, CCOC(=O)C1CCCN(C(=O)c2cc(-c3ccc(C)cc3)nc3ccccc23)C1 (stereo not given) 10.1%, O=C(OCC(=O)N1CCN(C(=O)c2ccco2)CC1)c1cc(-c2ccc(F)cc2)nc2ccccc12 -2.07% and -4.96%, Cc1cc(C(=O)OCC(=O)NCc2ccc3c(c2)OCO3)c2ccccc2n1 -5.38%, O=C(COC(=O)c1ccco1)NCc1ccc2c(c1)OCO2 18.2%, O=C(Nc1ccc2oc(-c3cccnc3)nc2c1)c1cc2ccccc2o1 20.3%, COc1ccc(-n2nnc3c(=O)n(Cc4cc(C)ccc4C)cnc32)cc1 -0.91%, CCN(CC)CCNC(=O)c1cc([N+](=O)[O-])c(N(C)C)cc1OC 12.4%, COc1ccccc1NC(=S)NCCSc1ccc(C)cc1 9.9%, O=C1/C(=C/c2cccc(Br)c2)SC(=S)N1CCC(=O)N(CCO)c1ccccc1 -10.6%, Cc1ccc(S(=O)(=O)N2CCCCC2)cc1C(=O)NCCCN1CCOCC1 1.73%, Cc1cc(C)c(S(=O)(=O)NCC2CCC(C(=O)NCCCN3CCOCC3)CC2)c(C)c1 (stereo not given) 3.66%, COc1ccc(S(=O)(=O)NCC2CCC(C(=O)N3CCC4(CC3)OCCO4)CC2)cc1 (stereo not given) 0.18% and -4.29%, Cc1ccc(-n2nc3c(c2NC(=O)c2ccccc2Br)CS(=O)C3)cc1 (stereo not given) 0.72%, O=c1[nH][nH]c(C(F)(F)F)c1/C=N/N1CCOCC1 -7.03%, C/C(=N\Nc1ccc(Cl)c(C(=O)O)c1)c1ccccn1 -6.06%, C/C(=N\Nc1ccc(Cl)c(C(=O)O)c1)c1cccs1 -4.46%, COC(=O)C1=C(C)N(Cc2ccco2)C(=O)/C1=C\c1ccc([N+](=O)[O-])cc1 -12.1%, COC(=O)C1=C(C)NC(=O)/C1=C\c1cc(C)n(-c2c(C)cccc2C)c1C 22.2%, COC(=O)C1=C(C)NC(=O)/C1=C\c1ccc2c(c1)OCO2 16%, COC(=O)C1=C(C)N(C)C(=O)/C1=C\c1ccco1 9.7%, CCN1C(=O)/C(=C\c2cccs2)C(C(=O)OC)=C1C 2.01%, COC(=O)C1=C(C)NC(=O)/C1=C\N(C)C 5.9%, CCOc1cc(/C=C2\C(=O)N(Cc3ccco3)C(C)=C2C(=O)OC)ccc1O 24.1%, COC(=O)C1=C(O)/C(=C\c2cc(C)n(-c3ccccc3F)c2C)N=C1C 25.1%, CC(Sc1ncccn1)C(=O)Nc1ccc2c(c1)OCCO2 (stereo not given) -5.22%, Nc1cc(S(=O)(=O)Nc2ccc(Cl)cc2)ccc1N1CCOCC1 0.79%, COc1ccccc1Nc1nnc(SCC(=O)NC2CCCC2)s1 -10.8%, O=C(CCCOc1ccccc1)N1CCN(C(=O)c2ccco2)CC1 -5.18%, Cc1ccc(-c2nnc(-c3ccncc3)n2-c2ccc(C)cc2)cc1 -0.95%, C=CCN1C(=O)/C(=C\c2cccs2)C(C(=O)OC)=C1C 0.55%, COC(=O)C1=C(C)N(CC(C)C)C(=O)/C1=C\c1cccs1 2.91%, O=C(Nc1ccccc1)c1ccc(Cn2cc(C(F)(F)F)ccc2=O)cc1 -1.59%, O=S(=O)(NCc1ccccn1)c1ccc2c(c1)OCCO2 -0.75%, CCOc1ccc(C(=O)NCC(=O)NCC(c2ccco2)N2CCCCC2)cc1 (stereo not given) -8.81%, CC[n+]1c(/C=C2\C=C(C)CC(C)C2)sc2ccccc21 (stereo not given) 26%, CC[n+]1c(/C=C2\C=C(C)CC(C)(C)C2)sc2ccccc21 25.8%, CCCCOc1ccc(/C=c2\sc3ncnn3c2=O)cc1 6.23%, CCSc1nc2c(sc3nc(C)cc(C)c32)c(=O)[nH]1 -3.63%, CCOCCCNC(=O)C(NC(=O)C1CCC(=O)N1)c1ccc(C)cc1 (stereo not given) 8.49%, C#CC(C)OC(=O)Nc1cnccc1C(F)(F)F (stereo not given) 31.2%, O=C1CC(Nc2ccc(N3CCOCC3)cc2)C(=O)N1c1ccccc1 (stereo not given) 16.9%, Cc1ccc(CN2C(=O)CC(Nc3ccc(N4CCOCC4)cc3)C2=O)cc1 (stereo not given) 4.98%, COc1cccc(N2C(=O)CC(Nc3ccc(N4CCOCC4)cc3)C2=O)c1 (stereo not given) 27.7%, Cc1ccc(NC2CC(=O)N(c3ccc(N4CCCCC4)cc3)C2=O)cc1 (stereo not given) 25.5%, O=C1CC(Nc2ccccc2)C(=O)N1c1ccc(N2CCOCC2)cc1 (stereo not given) 29%, CC(C)CC(=O)Nc1ccc(N2CCOCC2)cc1 -0.35%, O=C(CN1C(=O)C(=O)N(C2CCCC2)C1=O)Nc1ccc(N2CCOCC2)cc1 -7.86%, COc1ccc(NC2CC(=O)N(C(C)C)C2=O)cc1 (stereo not given) 1.77%, COc1cccc(CC(NC(C)=O)C(=O)NC2CCN(S(=O)(=O)c3ccc(F)cc3)CC2)c1OC (stereo not given) -17.6%, CCCCn1c(N)c(N(CCOC)C(=O)CCCc2nc3ccccc3c(=O)[nH]2)c(=O)[nH]c1=O -0.43%, COc1ccc(CC(=O)NCCS(=O)(=O)N2CCN(c3ccccc3OC)CC2)cc1 -3.77%
